What all share (assay): yeast three-hybrid, YBZ-1, SC-Leu-His + 0.5 mM 3-AT, 4 days
Holding throughout (details): tags: N-Gal4 AD-HA kept; label: inside an RPR1-promoter hybrid RNA with tandem MS2 sites; ssRNA

The target of test [1] is PUM1 PUF domain R5-PRG (Homo sapiens, UniProt Q14671 828-1176, C1007P;Q1011G). A digest of the protocol: (§1)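 Repeat regions from input (SC-Leu) and selection (SC-Leu-His + 0.5 mM 3-AT) plates were PCR-amplified and Illumina-sequenced after four days of growth. The cells were strain YBZ-1 with a LexA–MS2 coat fusion and a HIS3 reporter, co-expressing Pumilio-1 PUF domain libraries and matching RNA elements from a centromeric plasmid. The interaction score is the log change in variant frequency from input to selection, taken in log2 with a pseudocount of 1 for absent variants.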

Test [2] concerns the target PUM1 PUF domain R5-RRV (Homo sapiens, UniProt Q14671 828-1176, C1007R;Q1011V). A digest of the protocol: as §1
Test [3] addresses PUM1 PUF domain R5-RHH (Homo sapiens, UniProt Q14671 828-1176, C1007R;R1008H;Q1011H). The method in brief: as §1
For test [4], the target named is PUM1 PUF domain R5-SAP (Homo sapiens, UniProt Q14671 828-1176, C1007S;R1008A;Q1011P). A digest of the protocol:
as §1

Test [5] concerns the target PUM1 PUF domain R4-LNA (Homo sapiens, UniProt Q14671 828-1176, N971L;H972N;Q975A). A digest of the protocol: as §1
The target in test [6] is PUM1 PUF domain R1-KLM (Homo sapiens, UniProt Q14671 828-1176, S863K;R864L;Q867M). A digest of the protocol:
as §1

Test [7] concerns the target PUM1 PUF domain R1-SRE (Homo sapiens, UniProt Q14671 828-1176, Q867E). The method in brief:
as §1

The target of test [8] is PUM1 PUF domain R1-KRS (Homo sapiens, UniProt Q14671 828-1176, S863K;Q867S). The method in brief:
as §1

Test [9] concerns the target PUM1 PUF domain R3-LNA (Homo sapiens, UniProt Q14671 828-1176, C935L;R936N;Q939A). The method in brief:
as §1

In test [10] the target is PUM1 PUF domain R7-GRR (Homo sapiens, UniProt Q14671 828-1176, S1079G;N1080R;E1083R). The method in brief:
as §1

Test [11] deals with PUM1 PUF domain R7-GSK (Homo sapiens, UniProt Q14671 828-1176, S1079G;N1080S;E1083K). The method in brief: as §1
The target of test [12] is T1, PUM1 PUF domain R6-RWW (Homo sapiens, UniProt Q14671 828-1176, N1043R;Y1044W;Q1047W).
T1 sequence: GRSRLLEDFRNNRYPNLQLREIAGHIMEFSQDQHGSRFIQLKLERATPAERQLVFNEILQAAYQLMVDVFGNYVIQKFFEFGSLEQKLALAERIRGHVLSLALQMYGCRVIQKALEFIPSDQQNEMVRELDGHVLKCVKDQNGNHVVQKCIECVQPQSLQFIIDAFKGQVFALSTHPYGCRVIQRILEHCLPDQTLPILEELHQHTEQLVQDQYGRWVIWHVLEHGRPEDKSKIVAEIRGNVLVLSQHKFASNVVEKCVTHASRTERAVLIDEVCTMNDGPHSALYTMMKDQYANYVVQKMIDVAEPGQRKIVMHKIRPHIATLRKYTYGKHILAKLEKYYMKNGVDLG
The method in brief: as §1

The target of test [13] is PUM1 PUF domain R3-LYT (Homo sapiens, UniProt Q14671 828-1176, C935L;R936Y;Q939T). The method in brief: as §1
Test [14] has as its target PUM1 PUF domain R2-SWR (Homo sapiens, UniProt Q14671 828-1176, N899S;Y900W;Q903R). A digest of the protocol:
as §1

The target of test [15] is PUM1 PUF domain R1-RSV (Homo sapiens, UniProt Q14671 828-1176, S863R;R864S;Q867V). The method in brief: as §1
The target of test [16] is PUM1 PUF domain R8-QFP (Homo sapiens, UniProt Q14671 828-1176, N1122Q;Y1123F;Q1126P). The method in brief: as §1
The target of test [17] is PUM1 PUF domain R5-NGS (Homo sapiens, UniProt Q14671 828-1176, C1007N;R1008G;Q1011S). The method in brief: as §1
Test [18] has as its target PUM1 PUF domain R3-KSS (Homo sapiens, UniProt Q14671 828-1176, C935K;R936S;Q939S). The method in brief:
as §1

Test [19] concerns the target PUM1 PUF domain R1-GLQ (Homo sapiens, UniProt Q14671 828-1176, S863G;R864L). The method in brief:
as §1

In test [20] the target is PUM1 PUF domain R1-RIM (Homo sapiens, UniProt Q14671 828-1176, S863R;R864I;Q867M). The method in brief: as §1

From publication PMC8384837, “Expanding the binding specificity for RNA recognition by a PUF domain” come the findings set out here.

Chain of PUM1 PUF domain R1-KLM (Q14671 828-1176 S863K/R864L/Q867M): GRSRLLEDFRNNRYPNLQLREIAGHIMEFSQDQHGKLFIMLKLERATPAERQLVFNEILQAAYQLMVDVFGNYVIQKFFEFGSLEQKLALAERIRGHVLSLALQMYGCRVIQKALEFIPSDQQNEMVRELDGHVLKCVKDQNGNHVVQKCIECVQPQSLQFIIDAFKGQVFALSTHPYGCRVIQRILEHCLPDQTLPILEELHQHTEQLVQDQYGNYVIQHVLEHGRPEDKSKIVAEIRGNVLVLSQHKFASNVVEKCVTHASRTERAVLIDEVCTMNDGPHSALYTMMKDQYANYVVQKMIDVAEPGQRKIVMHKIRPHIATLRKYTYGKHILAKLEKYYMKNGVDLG
Chain of PUM1 PUF domain R7-GSK (Q14671 828-1176 S1079G/N1080S/E1083K): as the sequence (Q14671 828-1176 S863K/R864L/Q867M) above, with K36S, L37R, M40Q, S252G, N253S, E256K counted along it
Chain of PUM1 PUF domain R5-NGS (Q14671 828-1176 C1007N/R1008G/Q1011S): as the sequence (Q14671 828-1176 S863K/R864L/Q867M) above, with K36S, L37R, M40Q, C180N, R181G, Q184S counted along it
Chain of PUM1 PUF domain R5-RHH (Q14671 828-1176 C1007R/R1008H/Q1011H): as the sequence (Q14671 828-1176 S863K/R864L/Q867M) above, with K36S, L37R, M40Q, C180R, R181H, Q184H counted along it
Chain of PUM1 PUF domain R2-SWR (Q14671 828-1176 N899S/Y900W/Q903R): as the sequence (Q14671 828-1176 S863K/R864L/Q867M) above, with K36S, L37R, M40Q, N72S, Y73W, Q76R counted along it
Chain of PUM1 PUF domain R5-SAP (Q14671 828-1176 C1007S/R1008A/Q1011P): as the sequence (Q14671 828-1176 S863K/R864L/Q867M) above, with K36S, L37R, M40Q, C180S, R181A, Q184P counted along it

Turning to “GGCUAGAACUAGUGGAUCCCCCGGCGCCCGGCGGCUCGAGCCCGGGUAAGUGUGAAUAGUCUGCAUGCCGCCGGGCGCCAUGCCUGCAGGUCGACUCUAGAAAACAUG”, the binding signal in [1] is 2.67 log2 enrichment (interaction score); in test [2], 1.41 log2 enrichment (interaction score); in test [3], 3.25 log2 enrichment (interaction score); in [4], 3.23 log2 enrichment (interaction score).

Regarding “GGCUAGAACUAGUGGAUCCCCCGGCGCCCGGCGGCUCGAGCCCGGGUAAGUGUCAAUAGUCUGCAUGCCGCCGGGCGCCAUGCCUGCAGGUCGACUCUAGAAAACAUG”, the binding signal in [1] is 1.67 log2 enrichment (interaction score); in [2] it was 4.84 log2 enrichment (interaction score).

As to “GGCUAGAACUAGUGGAUCCCCCGGCGCCCGGCGGCUCGAGCCCGGGUAAGUGUAUAUAGUCUGCAUGCCGCCGGGCGCCAUGCCUGCAGGUCGACUCUAGAAAACAUG”, the binding signal in [5] was 2.84 log2 enrichment (interaction score).

In the case of “GGCUAGAACUAGUGGAUCCCCCGGCGCCCGGCGGCUCGAGCCCGGGUAAGUGUAAAUGGUCUGCAUGCCGCCGGGCGCCAUGCCUGCAGGUCGACUCUAGAAAACAUG”, the binding signal in test [6] was 0.59 log2 enrichment (interaction score); in [7] it was 4.42 log2 enrichment (interaction score); in [8] it was 2.96 log2 enrichment (interaction score).

As to “GGCUAGAACUAGUGGAUCCCCCGGCGCCCGGCGGCUCGAGCCCGGGUAAGUGUAAGUAGUCUGCAUGCCGCCGGGCGCCAUGCCUGCAGGUCGACUCUAGAAAACAUG”, in [9], the binding signal was 3.41 log2 enrichment (interaction score).

In the case of “GGCUAGAACUAGUGGAUCCCCCGGCGCCCGGCGGCUCGAGCCCGGGUAAGUUUAAAUAGUCUGCAUGCCGCCGGGCGCCAUGCCUGCAGGUCGACUCUAGAAAACAUG”, the figures for the binding signal in [10] and in test [11] were 5.06 log2 enrichment (interaction score) and 4.61 log2 enrichment (interaction score), respectively.

For “GGCUAGAACUAGUGGAUCCCCCGGCGCCCGGCGGCUCGAGCCCGGGUAAGUGUAAAUAGUCUGCAUGCCGCCGGGCGCCAUGCCUGCAGGUCGACUCUAGAAAACAUG”, the binding signal is 3.3 log2 enrichment (interaction score) in [1], 2.01 log2 enrichment (interaction score) in [2], 4.3 log2 enrichment (interaction score) in test [12] and 3.3 log2 enrichment (interaction score) in test [13].

On to “GGCUAGAACUAGUGGAUCCCCCGGCGCCCGGCGGCUCGAGCCCGGGUAAGUGUAAACAGUCUGCAUGCCGCCGGGCGCCAUGCCUGCAGGUCGACUCUAGAAAACAUG”, for which the binding signal in test [14] was 4.79 log2 enrichment (interaction score).

As for “GGCUAGAACUAGUGGAUCCCCCGGCGCCCGGCGGCUCGAGCCCGGGUAAGUGUAAAUCGUCUGCAUGCCGCCGGGCGCCAUGCCUGCAGGUCGACUCUAGAAAACAUG”, the binding signal in [15] is 3.6 log2 enrichment (interaction score); in [6] it was 3.89 log2 enrichment (interaction score); in test [8] it was 5.16 log2 enrichment (interaction score).

Consider “GGCUAGAACUAGUGGAUCCCCCGGCGCCCGGCGGCUCGAGCCCGGGUAAGCGUAAAUAGUCUGCAUGCCGCCGGGCGCCAUGCCUGCAGGUCGACUCUAGAAAACAUG”, for which the binding signal in test [16] was 4.49 log2 enrichment (interaction score).

In the case of “GGCUAGAACUAGUGGAUCCCCCGGCGCCCGGCGGCUCGAGCCCGGGUAAGUGUUAAUAGUCUGCAUGCCGCCGGGCGCCAUGCCUGCAGGUCGACUCUAGAAAACAUG”, the binding signal in test [1] was 3.9 log2 enrichment (interaction score); in test [2], 4.92 log2 enrichment (interaction score); in test [17], 4.12 log2 enrichment (interaction score).

As to “GGCUAGAACUAGUGGAUCCCCCGGCGCCCGGCGGCUCGAGCCCGGGUAAGUGUAAUUAGUCUGCAUGCCGCCGGGCGCCAUGCCUGCAGGUCGACUCUAGAAAACAUG”, the binding signal in test [9] was 2.71 log2 enrichment (interaction score); in test [18], 2.98 log2 enrichment (interaction score); in [13] it was 5.26 log2 enrichment (interaction score).

Take “GGCUAGAACUAGUGGAUCCCCCGGCGCCCGGCGGCUCGAGCCCGGGUAAGUGUAAAUUGUCUGCAUGCCGCCGGGCGCCAUGCCUGCAGGUCGACUCUAGAAAACAUG”: the binding signal in [15] is 2.17 log2 enrichment (interaction score); in [19], 2.93 log2 enrichment (interaction score); in test [20], 3.48 log2 enrichment (interaction score); in [8], 4.93 log2 enrichment (interaction score).

With “GGCUAGAACUAGUGGAUCCCCCGGCGCCCGGCGGCUCGAGCCCGGGUAAGUCUAAAUAGUCUGCAUGCCGCCGGGCGCCAUGCCUGCAGGUCGACUCUAGAAAACAUG”, in [10], the binding signal is 2.81 log2 enrichment (interaction score).
